Source: the supplement of paper PMC3334620
In all, about 33,000 sequences were measured (“E-score (-0.5 to 0.5)”: median about -0.053, highest 2% from about 0.37 on). The entries come from a sample that favours the highest values as a whole.

Molecular target: Hap1 (UniProt P0CE41)
Experiment: PBM E-score (8-mer binding enrichment) (E-score (-0.5 to 0.5)); higher = stronger / more preferred TF binding
Details: protein concentration: 200 nM; construct: GST-DNA-binding domain
Experimental: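 Universal 'all 10-mer' protein binding microarrays (Agilent AMADID 015681) probed with GST-tagged S. cerevisiae TFs (full-length or DBD) made by in vitro transcription/translation (PURExpress), about 100-200 nM. Bound TF was detected with fluorescent anti-GST. Each ungapped 8-mer (which stands for itself and its reverse complement) is scored by the PBM enrichment score (E-score), a modified Wilcoxon-Mann-Whitney statistic from -0.5 to +0.5, computed with the Universal PBM Analysis Suite. Scale: above 0.35 generally sequence-specific binding.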

Sequence of UniProt P0CE41 (P0CE41 whole entry): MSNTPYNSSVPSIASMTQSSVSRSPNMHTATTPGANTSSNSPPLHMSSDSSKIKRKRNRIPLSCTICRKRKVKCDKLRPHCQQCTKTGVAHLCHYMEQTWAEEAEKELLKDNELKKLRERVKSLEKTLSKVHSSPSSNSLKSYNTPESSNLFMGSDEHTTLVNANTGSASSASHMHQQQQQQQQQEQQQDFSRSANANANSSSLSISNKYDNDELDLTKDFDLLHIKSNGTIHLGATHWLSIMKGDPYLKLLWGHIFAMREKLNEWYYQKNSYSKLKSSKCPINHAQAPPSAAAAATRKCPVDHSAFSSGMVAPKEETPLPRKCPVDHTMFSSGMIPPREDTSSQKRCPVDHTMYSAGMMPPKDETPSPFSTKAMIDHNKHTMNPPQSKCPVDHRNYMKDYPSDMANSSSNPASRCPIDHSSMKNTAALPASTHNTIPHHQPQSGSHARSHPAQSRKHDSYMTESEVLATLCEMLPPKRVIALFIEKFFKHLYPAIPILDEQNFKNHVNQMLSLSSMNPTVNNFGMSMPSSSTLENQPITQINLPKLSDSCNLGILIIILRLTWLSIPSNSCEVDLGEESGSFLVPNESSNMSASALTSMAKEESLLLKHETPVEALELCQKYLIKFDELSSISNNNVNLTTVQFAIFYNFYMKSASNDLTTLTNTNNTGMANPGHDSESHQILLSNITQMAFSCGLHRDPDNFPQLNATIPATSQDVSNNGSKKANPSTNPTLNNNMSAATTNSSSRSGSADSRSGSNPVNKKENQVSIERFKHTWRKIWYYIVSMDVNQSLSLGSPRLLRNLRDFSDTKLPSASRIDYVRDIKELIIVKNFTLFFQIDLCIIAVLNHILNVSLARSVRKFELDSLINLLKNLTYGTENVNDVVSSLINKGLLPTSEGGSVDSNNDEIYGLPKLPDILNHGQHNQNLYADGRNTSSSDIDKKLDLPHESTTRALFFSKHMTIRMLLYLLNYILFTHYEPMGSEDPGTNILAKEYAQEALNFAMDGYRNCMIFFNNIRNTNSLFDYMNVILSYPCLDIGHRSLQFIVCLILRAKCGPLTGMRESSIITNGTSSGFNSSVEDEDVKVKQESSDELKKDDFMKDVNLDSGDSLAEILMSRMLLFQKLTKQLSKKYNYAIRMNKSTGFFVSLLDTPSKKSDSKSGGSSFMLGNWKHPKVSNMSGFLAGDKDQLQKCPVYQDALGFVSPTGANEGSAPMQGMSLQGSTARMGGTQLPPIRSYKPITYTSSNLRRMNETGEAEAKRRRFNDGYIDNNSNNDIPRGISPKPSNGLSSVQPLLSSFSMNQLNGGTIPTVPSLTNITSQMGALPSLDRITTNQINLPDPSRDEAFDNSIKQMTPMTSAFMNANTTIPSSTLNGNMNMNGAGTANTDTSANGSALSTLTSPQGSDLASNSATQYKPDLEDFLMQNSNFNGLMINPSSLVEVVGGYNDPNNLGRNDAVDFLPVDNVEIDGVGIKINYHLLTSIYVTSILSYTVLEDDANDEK

Sequence | PBM E-score
CCTGTGGA | -0.336
GGCTCTAC | 0.0591
ACGCCGGA | 0.381
GGGAGAAA | 0.0441
CAGGTGTA | -0.199
AATCCGCA | 0.247
CCACTGAG | -0.235
ACTTCCGA | 0.31
ACCGTGAA | 0.126
AGTTTCCA | -0.133
TTCCGCAA | 0.263
CACGGATA | 0.298
GCGGGCGA | 0.296
CCGACCGG | 0.428
CGCCGGGA | 0.317
TAGCTTAA | -0.135
CTACCGAA | 0.0576
CCCGAAAG | 0.298
GCCGGGAC | 0.185
ACGATAGA | -0.099
AATCCCGC | 0.257
AGTGGAAG | 0.0152
CCGCACCC | 0.209
AAAGTGCT | -0.21
AGGCTCAT | -0.159

Sequence | PBM E-score
CGGCGCCG | 0.406
CGCTTTGA | 0.0268
CCGGTATA | 0.425
ATGCCAGG | -0.127
AGGGGATA | -0.167
ACCCGGGA | 0.328
CCGGACGC | 0.366
GAAACAGC | 0.0614
AGCCGGTG | 0.326
CATAGCCA | -0.139
AGGGCATA | -0.102
AGACACGC | -0.0363
CTACGGAA | 0.17
ACGGGAAC | 0.101
AATCATTC | -0.0493
CGCCCGTA | 0.142
CTATATCC | 0.202
AGGCGGAC | 0.288
CGGGCTTA | 0.437
CTCCGAAC | 0.415
GGGATGTA | 0.124
CGGATATA | 0.482
GTTCCTGA | -0.242
ATACGGTG | 0.0257
ACGCCCCG | 0.193

Sequence | PBM E-score
TGGAAACA | -0.0875
CGGGTTTC | 0.331
AAAGCCGT | 0.322
AGGCGCAC | -0.0853
ATAACCAA | -0.182
GAAAATCC | 0.167
AACCCGAG | 0.317
ATCGGAGA | 0.415
ATCCGGGC | 0.364
CGGGAATA | 0.458
CAGCCTAA | -0.354
CACCAAGC | -0.174
ACCGGACA | 0.411
TAAGGTCA | -0.193
AAACGCCC | 0.263
AACGGCCT | 0.074
ACAGTACA | -0.00621
ATACTCCC | 0.115
ACTCAGGA | -0.123
CGACCTAA | 0.161
ACATCCGG | 0.427
TAACTTAA | 0.0501
TGCGAAAA | -0.00129
AGGACTTC | -0.152
CCACCTGC | -0.121

Sequence | PBM E-score
ACTCATCG | -0.0326
ACGGGGAG | -0.0069
GGGCGTTA | 0.147
AAAACAAA | 0.043
CGGTCCGA | 0.435
CGCCGTAG | 0.187
GAATCAGC | -0.175
AACCCTCA | -0.135
CATCGCCC | 0.128
ATCGCCCC | -0.0327
TCACGGGA | 0.0121
ATACCCGC | 0.253
CGCCGAGC | 0.364
CCCCCGAA | 0.312
ACGGATAA | 0.282
ATGAAACG | -0.0187
GAGACGCC | 0.0301
TAAAAGGA | -0.0643
GGTTTTAA | 0.334
ATTCGGCC | 0.375
ATCCCCGA | 0.44
ATCCGGTC | 0.329
CCGGAAGA | 0.365
TAGCCTAA | -0.158
CACGGAAA | 0.295

Sequence | PBM E-score
CACCGGAG | 0.341
CCGGTACG | 0.342
CGGCCTTA | 0.439
ACGGAGAT | 0.445
ATACCGTG | 0.0634
TTACGGAA | 0.317
GAAGGTCC | 0.0808
GGCCATAC | 0.17
CGAGGGCA | -0.00305
CATCGGTC | 0.278
CGGGGGAA | 0.354
CGGAGAAC | 0.36
GCCGAACA | 0.233
TGGCCGAA | 0.261
AAGGGTCA | -0.124
ACAGACCT | -0.0718
CATTCCGG | 0.322
AATCGGGA | 0.159
CGGCGGAC | 0.38
ACGGATTA | 0.142
AACGGTAG | -0.00937
GTAGCCAC | -0.194
CATTTGCC | -0.0698
ACTTCTGG | -0.297
GCCGGAAA | 0.395

Sequence | PBM E-score
AAATCCGA | 0.457
CCTTGAGA | -0.0628
AATACCGC | 0.304
CGCCGAAC | 0.344
CTATTTCA | -0.0144
CCGCGGTA | 0.303
GCGAAAGC | 0.0298
CGACCGGA | 0.412
ATTTCCAA | 0.0623
CTCCAATC | -0.121
ATCTCTAC | -0.223
CCAAATGA | 0.00146
GGCCGGAA | 0.363
AAATCCGC | 0.387
AGATTACA | 0.0437
ATATTTCG | 0.235
CGGCCGGA | 0.436
ATCTAGCG | 0.00616
CGCGGATA | 0.309
GGGGGTTA | -0.181
GATATATA | 0.198
TACGGTAA | 0.0382
CGTTCGTA | 0.0644
CGCCCGGC | 0.335
GCGGCAAC | 0.00981

Sequence | PBM E-score
GCGGATAA | 0.294
CATCCCGA | 0.176
CGTTTTAA | -0.0609
CCCCTGTA | -0.154
ACCGACCG | 0.314
AGTCCAAA | -0.119
CCCGGACA | 0.39
AGGACCCG | 0.218
AGGGATGG | 0.00107
CCGATAGG | 0.438
AACGTCCA | -0.0731
ATTGACCC | -0.0115
CCGGACGA | 0.431
AACACCAA | -0.314
CGGGCGTA | 0.395
CAACCCAC | -0.131
GTTCCGGA | 0.383
CCCGGTAG | 0.336
CTTCTAGA | -0.156
CCGGACCC | 0.374
AGTTGATG | -0.292
AACGCCGG | 0.397
AGCGGGAA | 0.207
CGCAGTCA | -0.0499
GGCGGAAC | 0.257

Sequence | PBM E-score
AAGGAAGT | 0.113
AAACGTCG | 0.00491
CCGAGAAA | 0.4
CGCCGAGA | 0.37
CTCACGGA | 0.221
ACCGAAAA | 0.26
ATGGGTCA | -0.27
CGCCCGGA | 0.4
AGTTTGTC | -0.117
AAAACCGA | 0.396
CCGTCTCC | 0.126
GGCGGAGA | 0.36
CAGATTAG | -0.167
TTCGTAAA | -0.199
ACGATTTC | 0.0291
ACTCCCAG | -0.0473
AGTTAGGC | -0.113
ACGGAAAA | 0.317
GTGCGAGA | -0.179
TCTGCGAA | -0.214
GCGTCCGA | 0.305
AGATGGCT | -0.0974
CGTCGGAA | 0.306
CGGTCCGC | 0.317
AGCGGACC | 0.257

Sequence | PBM E-score
AATATATC | 0.26
CCCCGGAC | 0.397
AAATAACC | 0.0225
ATGACCGA | 0.378
TCGGACGA | 0.414
CCGATAAA | 0.461
CGACTTAA | -0.169
CCCGGATA | 0.325
GCGGAGCA | 0.211
ACGGTATC | 0.113
ACCAAGCG | 0.0447
GTGGCCAC | 0.203
GCACGGAA | 0.215
GACGGAAA | 0.314
ACCGGAGC | 0.409
ATCGTCCG | 0.379
TGATAAAA | -0.0276
AGGGAATG | -0.197
AAACCCGG | 0.454
AAAAGCCG | 0.414
CTAACCCC | 0.235
CGTCCGAA | 0.394
